High-throughput results from PubChem.
This is one part of a sample in which hits are shown more often than they occur.
Methyltransferases: Primary Screen for Target Class Profiling of Small Molecule Inhibitors of Methyltransferases; calls only at 40 µM; purified enzyme, MTase-Glo SAH luminescence; hits give low values; 25,000 compounds, 3.9% hits; call rule not given here
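Each enzyme was assayed with SAM and its substrate. SAH formation detected by MTase-Glo luminescence; single-point 40 uM screen[…].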
Active calls of the source: *; i = inactive; + = active, no number. On the % scale 0 is the no-effect control and ±100 the full control effect.

SMILES | Methyltransferases
CC1=CC(=O)CC(C)(C)C1CCC(C)O[C@@H]1O[C@H](CO[C@@H]2OC[C@@H](O)[C@H](O)[C@H]2O)[C@@H](O)[C@H](O)[C@H]1O (stereo partly drawn) | +
COC(=O)[C@@H](N)Cc1ccc(O)c(O)c1 | i
CCCN1C(=O)c2c(C(=O)NCc3ccccc3OCC)ncn2CC1(C)C(=O)NCc1ccc(C)cc1 (stereo not drawn) | i
C=CC1(C)C=C2CC[C@H]3[C@@](C)(C(=O)O)CCC[C@]3(C)C2CC1 (stereo partly drawn) | i
Cc1ccc(Cn2c(=O)c3ccccc3n3c(=O)n(CC(=O)Nc4ccc(Cl)cc4)nc23)cc1 | i
Cc1ccc(Cn2c(=O)c3ccc(C(=O)NCC(C)C)cc3n3c(=O)[nH]nc23)cc1 | i
Cn1c(=O)c2ccc(C(=O)NC3CCCC3)cc2n2c(=O)n(CC(=O)Nc3cccc(Cl)c3)nc12 | i
COc1ccc(Cn2c(=O)c3ccccc3n3c(-c4ccc(F)cc4)nnc23)cc1 | i
C=C(C(=O)O)[C@H]1C[C@]2(C)C(=O)CC[C@]23O[C@H]1C[C@@H]3C | +
CC1(C(=O)NC2CCCCCC2)Cn2c(cc3occc32)C(=O)N1CCc1ccc(Cl)cc1 (stereo not drawn) | i
CC(C)CCNC(=O)C1(C)Cn2nc(C(=O)NCCc3ccc(Cl)cc3)cc2C(=O)N1C (stereo not drawn) | i
CC1(C(=O)NC2CCCCCC2)Cn2nc(-c3ccco3)cc2C(=O)N1Cc1cccc(Cl)c1 (stereo not drawn) | i
CCc1ccccc1NC(=O)N1CCn2cccc2C1C(C)C (stereo not drawn) | i
CCc1ccc(CN2C(=O)c3nc4ccccc4n3CC2(C)C(=O)NCc2ccccc2)cc1 (stereo not drawn) | i
CC1(C(=O)NC2CCCC2)Cn2c(ccc2-c2ccco2)C(=O)N1CCN1CCCCCC1 (stereo not drawn) | i
CCC1Oc2ccc(NC(=O)Cc3ccc(OC)cc3)cc2CN(Cc2ccc3c(c2)OCO3)C1=O (stereo not drawn) | i
CC1CCCCN1S(=O)(=O)c1ccc(N2CCCC2=O)cc1 (stereo not drawn) | i
O=C(c1ccc(Cl)cc1)N1CCN(c2ccnc3cc(Cl)ccc23)CC1 | +
Cc1c(OCc2cccc(-c3ccc(C(=O)O)cc3)c2)cc2c(c1C)C(=O)C(C1CCCC1)C2 (stereo not drawn) | +
O=C(c1cc(-c2ccc(Cl)cc2)c2nncn2n1)N1CCOCC1 | i
COc1cccc(CNC(=O)c2ncn3c2C(=O)N(C2CC2)C(C)(C(=O)NCc2ccc(F)cc2)C3)c1 (stereo not drawn) | i
CN1CCN(c2nc3c(c(=O)[nH]2)CCN(Cc2cn[nH]c2-c2ccc(F)cc2)CC3)CC1 | i
COc1ccc(NS(=O)(=O)c2cc3c(cc2Cl)n(C)c(=O)n3C)cc1OC | i
COc1ccc(OC)c2c1cc1n2CC(C)(C(=O)NC2CCCC2)N(Cc2ccc(C)cc2)C1=O (stereo not drawn) | i
COc1ccccc1N1CCN(CCCCN2C(=O)c3ccccc3C2=O)CC1 | i
CCc1cc2c(cc3n2CC(C)(C(=O)NC2CCC(C)CC2)N(CCN2CCCCCC2)C3=O)s1 (stereo not drawn) | i
C=C1C(=O)OC2C3=C(C)C(=O)CC3C(C)CC(O)C12 (stereo not drawn) | i
CN(C)C[C@@H]1CN(Cc2cccnc2)C[C@H]1NC(=O)CCn1cccn1 | i
O=c1c2ccccc2n2c(SCc3cccc(F)c3)nnc2n1CCc1ccccc1 | i
